Data taken from PubChem BioAssay AID449762 (Southern Research Specialized Biocontainment Screening …, 2010).
The campaign covered roughly 330,000 compounds. About 1,900 (0.58%) were called active. Not shown: some 4% with an inconclusive outcome. Rule as the data show it: inconclusive = inhibition above about 70% without an active follow-up result; inactive = below that. The list is a sample of the results. Entries with a potency or affinity are not part of this list.

Assay: M. tuberculosis growth inhibition, HTS (AID 449762);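 also: bacterial growth assessed after seven days of incubation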
Conditions: M. tuberculosis H37Rv growth inhibition, 7H9 media; at 25 µM; hits give high values

| Structure (SMILES) | inhibition |
| --- | --- |
| O=C(CN1CCN(Cc2ccccc2)CC1)N/N=C/C=C/c1ccccc1[N+](=O)[O-] | 12% (inactive) |
| O=C(CN1CCN(Cc2ccccc2Cl)CC1)N/N=C/C=C\c1ccccc1[N+](=O)[O-] | 3.7% (inactive) |
| CCSc1nnc(NC(=O)c2nc3nc(C)cc(C)n3n2)s1 | -7.36% (inactive) |
| Cc1ccccc1OCC(=O)OCC(=O)Nc1ccc2c(c1)OCCO2 | -7.86% (inactive) |
| Cc1ccc2c(c1)c1ncnc(N3CCN(c4ccccc4)CC3)c1n2C | 0.15% (inactive) |
| Cc1ccc2c(c1)c1ncnc(N3CCOCC3)c1n2C | -0.66% (inactive) |
| CC(=O)Nc1ccc(-c2csc(Nc3ncccn3)n2)cc1 | 10.8% (inactive) |
| Cc1c(C(=O)N2CCN(c3ccccn3)CC2)cccc1[N+](=O)[O-] | 3.8% (inactive) |
| O=C(NNS(=O)(=O)c1ccccc1[N+](=O)[O-])c1ccc(O)cc1 | 13.9% (inactive) |
| COC(=O)[C@]1(Cc2ccccc2)N[C@H](CN(C)C(=O)c2ccc(C)cc2)[C@@H]2C(=O)N(C)C(=O)[C@@H]21 | 2.73% (inactive) |
| CCOc1ccccc1C1N=C(c2ccc(OC)cc2)CC(c2ccccc2O)N1 (stereo not drawn) | 13% (inactive) |
| CCC1(C)N=C(c2ccc3c(c2)OCO3)CC(c2ccccc2O)N1 (stereo not drawn) | -5.31% (inactive) |
| COc1cccc2cc(C(=O)N3CCCCC3C)c(=O)oc12 (stereo not drawn) | -7.25% (inactive) |
| COC(=O)c1c(N)n(CCCN2CCOCC2)c2nc3ccccc3nc12 | 4.91% (inactive) |
| COCCOC(=O)c1c(N)n(CCCN2CCOCC2)c2nc3ccccc3nc12 | 0.66% (inactive) |
| Cc1[nH]c2ccccc2c1/C=N/NC(=O)CNC(=O)c1ccco1 | 1.49% (inactive) |
| COCCn1c(=S)[nH]c2cc(C(=O)N3CCc4ccccc4C3)ccc2c1=O | 5.9% (inactive) |
| CC[C@H](C)[C@H](NC(N)=O)C(=O)NCCc1ccc(Cl)cc1Cl | -2.03% (inactive) |
| Cc1ccc(CNc2ccc3nnc(-c4ccccc4)n3n2)cc1 | -2.25% (inactive) |
| Clc1ccc(CNc2ccc3nnc(-c4ccccc4)n3n2)cc1 | -9.56% (inactive) |
| Cc1cc(C)n(CCOC(=O)C2C(C=C(Cl)Cl)C2(C)C)n1 (stereo not drawn) | 6.12% (inactive) |
| C=C1c2cccc(O)c2C(O)=C2C(=O)[C@]3(O)C(O)=C(C(N)=O)C(=O)[C@@H](N(C)C)[C@@H]3[C@@H](O)[C@H]12 | 69.5% (inactive) |

| Structure (SMILES) | inhibition |
| --- | --- |
| CN(C)[C@@H]1C(=O)C(C(N)=O)=C(O)[C@@]2(O)C(=O)C3=C(O)c4c(O)cccc4[C@@](C)(O)[C@H]3[C@H](O)[C@@H]12 | 31.9% (inactive) |
| CN(C)[C@@H]1C(=O)C(C(N)=O)=C(O)[C@@]2(O)C(=O)C3=C(O)c4c(O)cccc4[C@@](C)(O)[C@H]3C[C@@H]12 | 22.5% (inactive) |
| CSC(=NC#N)N1CCN(c2c(C)cccc2C)CC1 | -2.97% (inactive) |
| CC(C)CCNC(=O)C1CC(c2cccc(F)c2)=NO1 (stereo not drawn) | -4.76% (inactive) |
| O=C(NC1CCCC1)C1CCCN1S(=O)(=O)c1cccc2cccnc12 (stereo not drawn) | -5.92% (inactive) |
| CC1CCCC(NC(=O)C2CCN(C(=O)Nc3ccccc3)CC2)C1C (stereo not drawn) | -2.53% (inactive) |
| CCC(C)[C@H](NC(=O)[C@H](Cc1ccccc1)n1c(=O)[nH]c2ccccc2c1=O)C(=O)N1CCC(C(=O)O)CC1 (stereo partly drawn) | -6.06% (inactive) |
| O=C(COC(=O)c1cnc(Cl)c(Cl)c1)c1ccc(F)cc1 | 2.14% (inactive) |
| COc1ccc(N2CCN(C(=O)C(C)(C)Oc3ccc(Cl)cc3)CC2)cc1 | 2.08% (inactive) |
| CCOc1ccc(C(C)=O)cc1COC(=O)c1cnc(Cl)c(Cl)c1 | -3.39% (inactive) |
| O=C(OCC(=O)N1CCCC1)c1cnc(Cl)c(Cl)c1 | 2.91% (inactive) |
| O=C(OCC(=O)N1CCOCC1)c1cnc(Cl)c(Cl)c1 | -0.51% (inactive) |
| CC(C)(Oc1ccc(Cl)cc1)C(=O)OCC(=O)N1CCCC1 | -3.13% (inactive) |
| O=c1[nH]cc(S(=O)(=O)Nc2ccc3c(c2)OCO3)c(=O)[nH]1 | 7.53% (inactive) |
| COc1ccc2nc(N3C(=O)C(O)=C(C(=O)c4ccco4)C3c3ccccc3OC)sc2c1 (stereo not drawn) | 0.62% (inactive) |
| COc1cccc(C2CC(c3ccccc3OC)n3ncnc3N2)c1 (stereo not drawn) | -5.17% (inactive) |
| CC(=O)N/C(=C\c1ccccc1)C(=O)NC(C)C(=O)O (stereo not drawn) | -2.83% (inactive) |
| O=C(COC(=O)c1cc2ccccc2cc1O)Nc1cccnc1Cl | -17% (inactive) |
| C=CCNC(=O)N1CCc2[nH]c3ccc(F)cc3c2C1 | -1.16% (inactive) |
| CC(OC(=O)Cc1n[nH]c(=O)c2ccccc12)C(=O)Nc1ccc(F)cc1Cl (stereo not drawn) | -10.4% (inactive) |
| Cn1c(C(=O)N(Cc2ccccc2)Cc2ccccn2)cc2sccc21 | -2.09% (inactive) |
| Cc1cccc(C(=O)OCC(=O)Nc2ccccc2C(=O)NC2CC2)c1 | -11.3% (inactive) |

| Structure (SMILES) | inhibition |
| --- | --- |
| Cn1c(SCC(=O)c2ccc3c(c2)OCCO3)nnc1C(F)(F)F | -5.9% (inactive) |
| O=C(/C=C/c1c(F)cccc1Cl)c1ccc(O)cc1 | -0.9% (inactive) |
| O=C(/C=C/c1ccc[nH]1)c1ccc(F)cc1 | 2.02% (inactive) |
| Cc1cc(C)n2c(Br)c(CSc3nc4ccccc4s3)nc2n1 | -0.87% (inactive) |
| CC(NC(=O)CSC(=S)N1CCCC1)c1ccc(S(N)(=O)=O)cc1 (stereo not drawn) | -7.22% (inactive) |
| Cc1cc(/C=N/NC(=O)c2cccs2)c(C)n1-c1cnccn1 | 11.2% (inactive) |
| Cc1cc(/C=N/NC(=O)c2cccs2)c(C)n1-c1ccccc1 | 3.6% (inactive) |
| Cc1ccc(C)c(OCC(=O)NNC(=O)CCN2CCN(c3ccccc3)CC2)c1 | 7.6% (inactive) |
| COc1cccc(NC(=O)CSc2nnc(-c3cc(C)[nH]n3)n2N)c1 | 7.87% (inactive) |
| CCc1cc2c(=O)c(-c3nc4ccccc4n3C)c(C)oc2c(CN2CCCCC2)c1O | -5.94% (inactive) |
| CCc1cc2c(=O)c(-c3cnn(-c4ccccc4)c3)c(C(F)(F)F)oc2c(CN(C)C)c1O | 5.42% (inactive) |
| CC1CN(C(=O)CCC(=O)N2CCN(c3cccc(C(F)(F)F)c3)CC2)c2ccccc2O1 (stereo not drawn) | 9.11% (inactive) |
| COc1ccccc1NC(=O)N(Cc1ccccc1)C1=NCC(C)S1 (stereo not drawn) | 6.61% (inactive) |
| CCOC(=O)c1c(C)n(C)c2ccc(OCC(O)CNCCc3ccccc3)cc12 (stereo not drawn) | 15.2% (inactive) |
| OC(CNCC1CCCO1)COc1ccc(OCC(O)CNCC2CCCO2)cc1 (stereo not drawn) | 5.75% (inactive) |
| COc1ccc(N2CCN(C(=O)c3sc4ncn(CC(=O)N5CCCCC5C)c(=O)c4c3C)CC2)cc1 (stereo not drawn) | -4.52% (inactive) |
| O=C(CSc1nc(-c2ccc(F)cc2)cs1)NCC1CCCO1 (stereo not drawn) | -0.07% (inactive) |
| O=C(CSc1nn(-c2ccc(Cl)cc2)c(=S)s1)NCC1CCCO1 (stereo not drawn) | 69.3% (inactive) |
| CCCCCCCCCCSc1n[nH]c(NC(C)=O)n1 | 4.39% (inactive) |
| COc1ccc(OC)c(-c2csc(NC(=O)COC(=O)C3(C)CC3(Cl)Cl)n2)c1 (stereo not drawn) | 8.7% (inactive) |
| CN1CCN(C(=O)/C(=C/c2ccc(F)cc2)c2ccsc2)CC1 | -3.93% (inactive) |
| COc1cc(/C=C2\C(=N)N3N=C(S(=O)(=O)CC(C)C)SC3=NC2=O)ccc1OC(=O)c1ccco1 | 0.47% (inactive) |

| Structure (SMILES) | inhibition |
| --- | --- |
| CCS(=O)(=O)C1=NN2C(=N)/C(=C\c3ccc(OC(=O)c4ccco4)c(OC)c3)C(=O)N=C2S1 | 3.16% (inactive) |
| Cc1cc(C)c(NS(=O)(=O)c2ccc(Cl)c(C(=O)O)c2)c(C)c1 | -6.92% (inactive) |
| O=C(NCCCNc1ccc([N+](=O)[O-])cc1)C(F)(F)F | -6.92% (inactive) |
| CCn1c(COc2ccc(OC)cc2)nnc1SCc1nc2ccccc2c(=O)[nH]1 | -7.06% (inactive) |
| Cc1oc(-c2cccc(C(F)(F)F)c2)nc1CN1CCN(c2ccccn2)CC1 | 63.4% (inactive) |
| CCN(CC)c1ccc(/C=N\N2CCN(Cc3ccc(C)cc3)CC2)cc1 | 38% (inactive) |
| O=C(NC(=S)NNC(=O)c1cc2ccccc2cc1O)c1ccco1 | 2.19% (inactive) |
| COc1ccc(C(=O)NC(=S)NNC(=O)c2ccco2)cc1 | 70.2% (inactive) |
| CCOc1ccc(/C=N/NC(=O)C(C)N(c2ccc(OC)cc2)S(C)(=O)=O)cc1 (stereo not drawn) | -10.4% (inactive) |
| Cc1ccc(N(CCC#N)C(=O)COC(=O)c2nc3nc(C)cc(C)n3n2)cc1 | -2.21% (inactive) |
| Cc1nc(N2CCN(c3ccccn3)CC2)c2c(C)c(C(=O)N3CCN(c4ccccc4F)CC3)sc2n1 | 61.9% (inactive) |
| Cc1nc(N2CCN(c3ccccn3)CC2)c2c(C)c(C(=O)N3CCN(c4cccc(Cl)c4)CC3)sc2n1 | 60.4% (inactive) |
| CCCC(=O)Nc1nc2ccc(C(=O)OCC)cc2s1 | -1.4% (inactive) |
| O=C(CN1C(=O)C2CCCCC2C1=O)OCn1nnc2ccccc2c1=O (stereo not drawn) | 2.65% (inactive) |
| O=C(CNC(=O)C1CCCCC1)OCn1nnc2ccccc2c1=O | 12.9% (inactive) |
| COc1ccc(C)cc1NC(=O)CCCN1C(=O)CN(C)C1=O | 4.23% (inactive) |
| CCN1CCN(C(=O)c2ccc(N3CC4CC(C3)c3cccc(=O)n3C4)c([N+](=O)[O-])c2)CC1 (stereo not drawn) | 2.16% (inactive) |
| Cc1ccc(CNC(=O)c2ccc(S(=O)(=O)N(C)C)cc2)n1C | 3.61% (inactive) |
| COC(=O)c1c(NC(=O)c2ccccc2)sc2c1CC(C)(C)NC2(C)C | -11.2% (inactive) |
| CC1(C)Cc2c(sc(NC(=O)c3ccc(C(=O)c4ccccc4)cc3)c2C#N)C(C)(C)N1 | 2.99% (inactive) |
| COc1ccc(C2Nc3ccccc3C(=O)N2c2ccc(C)cc2)cc1COc1ccccn1 (stereo not drawn) | -5.39% (inactive) |
| Cc1ccc(C)c(S(=O)(=O)N2CCN(CC(=O)Nc3cc(C)on3)CC2)c1 | 1.82% (inactive) |
